Potency and activation data for nine compounds are collected here from PubChem BioAssay (Tox21).

Molecules are shown by their SMILES. “And” between values parts separate entries of the source, which are not always exact repeats. Equal values may be shown once. Unmarked numbers belong to inactive results. Inconclusive results are not listed. The source made the active and inactive calls. Unless noted, the call rests on the fitted dose curve.

In assay [1] the target is Gonadotropin-releasing hormone receptor (Homo sapiens) (UniProt P30968). Briefly: Human gonadotropin-releasing hormone receptor (GnRHR) small molecule agonists, calcium flux assay in GnRHR-HEK293 cells (AID 1920063). Further: nearly all actives have a fitted effect of over 35% in size. The gist of the method: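 HEK293 cells stably expressing human GnRHR were plated 18 h at 37 °C, loaded with calcium dye 1 h at 37 °C, then given compound in agonist mode; fluorescence (Ex/Em 480/540) read kinetically for 3 min at 1 s intervals.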

The target in assay [2] is KiSS-1 receptor (Homo sapiens) (UniProt Q969F8). As to the kind of experiment: Human kisspeptin (KISS1R) small molecule agonists, calcium flux assay in KISS1R-HEK293 cells (AID 1920064; active means well fitted activation curve with a large enough effect in the repeat runs). The method in brief: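 HEK293 cells stably expressing human KISS1R were plated 18 h at 37 °C, loaded with calcium dye for 1 h at 37 °C, then given compound by pin tool. Fluorescence (Ex/Em 480/540) was read kinetically for 3 min.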

A short description of assay [3]: G protein-coupled receptor (GPCR) small molecule agonists, calcium flux assay: HEK293 wild type cell line counter screen (AID 1920065). The method in brief:
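Cells were plated and cultured 18 h at 37 C/5% CO2, then loaded with calcium dye for 1 h at 37 C. Compounds in DMSO were pin-transferred in agonist mode, and fluorescence (Ex/Em 480/540) was read kinetically for 3 min at 1 s intervals.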

Assay [4] in a line: p53 small molecule agonists, cell-based qHTS assay with human liver microsomes (AID 1963577).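 Further: p53 response element beta-lactamase reporter cells with liver microsomes plus NADPH.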 The method in brief:
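p53RE-bla cells; 5 h settle, 37 C/5% CO2; cpd + HLM 0.5 mg/mL + NADPH 0.5 mg/mL (final); 16 h 37 C; LiveBLAzer 2 h RT dark; fluorescence readout.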

The nature of assay [5]: p53 small molecule agonists, cell-based qHTS assay with rat liver microsomes (AID 1963578). The method in brief: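 Rat liver microsome activation: microsomes 0.5 mg/mL, NADPH 0.5 mg/mL final; p53RE-bla cells, 16 h 37 C; LiveBLAzer readout, 2 h RT dark.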
Assay [6] in a line: p53 small molecule agonists, cell-based qHTS assay with human liver microsomes: qHTS cell viability counter screen (AID 1963579). Further: nearly all actives have a fitted effect of over 45% in size. The method in brief:
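Luminescent CellTiter-Glo read-out, 30 min at room temperature, gauged cytotoxicity in p53RE-bla cells exposed 16 h at 37 C to DMSO-dissolved compounds with metabolic activation by human liver microsomes and NADPH, each 0.5 mg/mL final.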

A short description of assay [7]: p53 small molecule agonists, cell-based qHTS assay with rat liver microsomes: qHTS cell viability counter screen (AID 1963580). Further: nearly all actives have a fitted effect of over 45% in size. The gist of the method:
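Intracellular ATP, by CellTiter-Glo luminescence, defines viability. HCT-116 p53RE-bla cells, 4,000 per well, were compound-treated in the presence of rat liver microsomes and NADPH for 16 h at 37 C.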

Assay [8] in a line: p53 small molecule agonists, cell-based qHTS assay: qHTS cell viability counter screen (AID 1963581). Further: nearly all actives have a fitted effect of over 45% in size. The gist of the method:
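p53RE-bla HCT-116 cells were exposed to compounds for 16 h at 37 C; after the beta-lactamase FRET read in the same wells, CellTiter-Glo was added and luminescence (intracellular ATP) read after 30 min at room temperature.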

In assay [9] the target is 5-hydroxytryptamine receptor 2A (Homo sapiens) (UniProt P28223). Briefly: 5-hydroxytryptamine receptor 2A (HTR2A) small molecule antagonists, cell-based qHTS assay (AID 1963586). Further: nearly all actives have a fitted effect of over 45% in size. The method in brief:
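Antagonist-mode intracellular calcium assay: DOI (4 nM) added after 5 min compound pre-incubation at room temperature to dye-loaded HTR2A-CHO cells. Fluorescence followed for 3 min, sampled every second.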

In assay [10] the target is Muscarinic acetylcholine receptor M1 (Homo sapiens) (UniProt P11229). As to the kind of experiment: Cholinergic receptor muscarinic 1 (CHRM1) small molecule antagonists, cell-based qHTS assay (AID 1963588). Further: nearly all actives have a fitted effect of over 40% in size. Further: potency means the concentration at half of the fitted maximal effect. The method in brief: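 CHRM1-CHO calcium-flux assay, antagonist mode. Cells were seeded 18 h, dye-loaded 1 h at 37 C and given compound for 5 min at RT, then acetylcholine was added at 50nM. FDSS fluorescence was read 3 min; 15 concentrations, three runs.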

Assay [11] shares this target. Briefly: Cholinergic receptor muscarinic 1 (CHRM1) small molecule agonists, cell-based qHTS assay (AID 1963589). Further: nearly all actives have a fitted effect of over 35% in size. The gist of the method:
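CHO cells stably expressing human CHRM1, seeded 18 h at 37 C/5% CO2, dye-loaded 1 h at 37 C, then given compound in agonist mode; intracellular calcium fluorescence read kinetically at 1 s intervals. Fifteen concentrations, three independent runs.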

Assay [12] is described as follows: cAMP Responsive Elements (CRE) small molecule agonists, cell-based qHTS assay (AID 1963590). The method in brief: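 CRE-bla HEK 293T cells in DMEM with 10% dialyzed FBS, NEAA, pyruvate and 25 mM HEPES were plated 18 h at 37 C/5% CO2, then exposed to compounds in DMSO for 3 h before LiveBLAzer B/G FRET substrate addition.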
For assay [13], the target named is D(2) dopamine receptor (Homo sapiens) (UniProt P14416). As to the kind of experiment: Dopamine D2 receptor (DRD2) small molecule agonists, cell-based qHTS assay (AID 1963594). Further: nearly all actives have a fitted effect of over 35% in size. The method in brief: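 cAMP accumulation in DRD2-HEK293 cells measured by HTRF after 1 h detection; compounds added 10 min before NKH477 (200nM […]) forskolin-analogue stimulation, 30 min at room temperature, with Ro20-1724 present at 0.1 mM final.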

The target is the same in assay [14]. As to the kind of experiment: Dopamine D2 receptor (DRD2) small molecule antagonists, cell-based qHTS assay (AID 1963595; active means well fitted inhibition curve with a large enough effect in the signal ratio in the repeat runs, with a control signal flat; the % refers to the signal ratio). The method in brief: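 DRD2-HEK293; 0.1 mM Ro20-1724; cpd 10 min RT; NKH477 200 nM + quinpirole 12 nM, 30 min RT; HTRF cAMP (cAMP-d2/anti-cAMP cryptate), 665/620 nm ratio after 1 h.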
Assay [15] in a line: p53 small molecule agonists, cell-based qHTS assay (AID 1963582; active means well fitted activation curve with a large enough effect in the signal ratio in the repeat runs, not every such curve was filed as active; the % refers to the signal ratio; further: potency means the concentration at half of the fitted maximal effect). The gist of the method:
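p53RE-bla beta-lactamase reporter cells rested 5 h at 37 C/5% CO2, then received compounds in DMSO by pin transfer and were incubated 16 h at 37 C. LiveBLAzer B/G FRET substrate was loaded for 2 h at room temperature before fluorescence reading.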

Assay [16] in a line: cAMP Responsive Elements (CRE) small molecule antagonists, cell-based qHTS assay (AID 1963591; active means well fitted inhibition curve with a large enough effect in the signal ratio in the repeat runs, not every such curve was filed as active; the % refers to the signal ratio). The gist of the method: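 CRE-bla HEK293T cells were plated 18 h at 37 °C/5% CO2, pinned with compound in DMSO, then stimulated with NKH477 at 0.25 uM final for 3 h. LiveBLAzer B/G FRET substrate was added and plates incubated 2 h at room temperature.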
Assay [17] addresses Beta-2 adrenergic receptor (Homo sapiens) (UniProt P07550). As to the kind of experiment: Adrenergic beta2 receptor (ADRB2) small molecule antagonists, cell-based qHTS assay (AID 1963592). Further: series mostly up to about 92 µM; nearly all actives have a fitted effect of over 50% in size. The gist of the method:
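Cells (CHO, stable ADRB2 overexpression) incubated 18-20hr at 37C; compounds added from DMSO; agonist mix (1nM isoproterenol, 100uM IBMX, 25uM Ro-20-1724) added; 0.5hr RT; d2-cAMP and anti-cAMP-cryptate added; 1hr RT; 665/615 nm read.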

For assay [18] the target is unchanged. As to the kind of experiment: Adrenergic beta2 receptor (ADRB2) small molecule agonists, cell-based qHTS assay (AID 1963593).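 Further: CHO cells stably overexpressing human ADRB2.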 The gist of the method:
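CHO cells stably over-expressing ADRB2 were plated overnight at 37C, then dosed with compounds plus a stimulation mix containing 100uM IBMX and 25uM Ro-20-1724 for 0.5hr at room temperature. cAMP was measured by HTRF competition, 1hr.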

Assay [19] addresses 5-hydroxytryptamine receptor 2A (Homo sapiens) (UniProt P28223). Briefly: 5-hydroxytryptamine receptor 2A (HTR2A) small molecule agonists, cell-based qHTS assay (AID 1963587). Further: nearly all actives have a fitted effect of over 30% in size. The gist of the method: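 Kinetic calcium-flux fluorescence (2 min, 1 sec intervals) after compound addition in agonist mode. HTR2A-CHO cells were cultured 18 h, then dye-loaded 1 h at 37 C.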
Assay [20] in a line: Nuclear factor erythroid 2-related factor 2/antioxidant responsive element (Nrf2/ARE) small molecule agonists: luciferase reporter gene qHTS assay in human keratinocytes (AID 1919969). Further: nearly all actives have a fitted effect of over 35% in size.
On the % scale 0 is the no-effect control and ±100 the full control effect.

Sequence of Beta-2 adrenergic receptor (Homo sapiens) (P07550 whole entry, looked up): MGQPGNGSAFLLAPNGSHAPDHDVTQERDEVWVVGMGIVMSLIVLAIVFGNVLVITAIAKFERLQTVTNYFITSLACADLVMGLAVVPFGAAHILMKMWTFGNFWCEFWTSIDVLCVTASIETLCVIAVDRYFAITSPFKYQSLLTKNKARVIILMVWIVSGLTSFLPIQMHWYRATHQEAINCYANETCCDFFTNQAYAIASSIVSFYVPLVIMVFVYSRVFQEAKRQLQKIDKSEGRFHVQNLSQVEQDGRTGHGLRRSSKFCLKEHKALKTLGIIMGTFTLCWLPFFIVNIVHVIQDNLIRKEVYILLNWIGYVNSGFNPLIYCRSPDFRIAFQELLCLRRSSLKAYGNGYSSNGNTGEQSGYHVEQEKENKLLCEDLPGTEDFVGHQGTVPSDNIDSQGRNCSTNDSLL
Sequence of D(2) dopamine receptor (Homo sapiens) (P14416 whole entry, looked up): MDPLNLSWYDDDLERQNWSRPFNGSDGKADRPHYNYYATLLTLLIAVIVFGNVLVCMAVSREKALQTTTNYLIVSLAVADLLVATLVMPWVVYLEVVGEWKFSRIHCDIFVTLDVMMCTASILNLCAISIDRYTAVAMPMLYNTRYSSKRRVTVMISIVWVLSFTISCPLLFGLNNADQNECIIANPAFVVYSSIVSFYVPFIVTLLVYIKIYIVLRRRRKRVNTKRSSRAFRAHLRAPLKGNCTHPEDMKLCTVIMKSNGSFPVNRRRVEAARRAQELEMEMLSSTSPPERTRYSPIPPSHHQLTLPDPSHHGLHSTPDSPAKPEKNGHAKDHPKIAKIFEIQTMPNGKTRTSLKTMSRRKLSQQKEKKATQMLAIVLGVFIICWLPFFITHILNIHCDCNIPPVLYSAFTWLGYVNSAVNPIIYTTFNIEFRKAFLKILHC
Sequence of 5-hydroxytryptamine receptor 2A (Homo sapiens) (P28223 whole entry, looked up): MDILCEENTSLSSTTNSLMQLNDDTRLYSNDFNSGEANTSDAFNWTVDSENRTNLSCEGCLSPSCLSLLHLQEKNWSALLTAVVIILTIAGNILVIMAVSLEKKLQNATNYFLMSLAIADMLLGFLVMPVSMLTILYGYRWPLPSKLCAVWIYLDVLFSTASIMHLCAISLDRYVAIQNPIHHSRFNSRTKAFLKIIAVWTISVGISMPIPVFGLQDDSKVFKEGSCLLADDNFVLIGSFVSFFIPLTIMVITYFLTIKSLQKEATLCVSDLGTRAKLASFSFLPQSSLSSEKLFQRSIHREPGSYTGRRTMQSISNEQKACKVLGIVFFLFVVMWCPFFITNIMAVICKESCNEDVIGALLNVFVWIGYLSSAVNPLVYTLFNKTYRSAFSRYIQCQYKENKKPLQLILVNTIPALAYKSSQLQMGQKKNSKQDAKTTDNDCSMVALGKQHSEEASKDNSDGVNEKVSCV
Sequence of Gonadotropin-releasing hormone receptor (Homo sapiens) (P30968 whole entry, looked up): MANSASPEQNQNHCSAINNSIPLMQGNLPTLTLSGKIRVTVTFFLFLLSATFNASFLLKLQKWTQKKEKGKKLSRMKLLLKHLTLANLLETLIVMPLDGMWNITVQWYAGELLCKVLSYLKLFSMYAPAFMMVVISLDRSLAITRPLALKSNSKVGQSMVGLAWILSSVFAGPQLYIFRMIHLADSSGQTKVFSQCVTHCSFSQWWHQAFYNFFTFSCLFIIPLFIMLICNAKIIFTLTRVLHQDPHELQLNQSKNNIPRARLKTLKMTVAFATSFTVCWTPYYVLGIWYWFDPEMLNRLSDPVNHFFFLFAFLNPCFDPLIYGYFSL
Sequence of KiSS-1 receptor (Homo sapiens) (Q969F8 whole entry, looked up): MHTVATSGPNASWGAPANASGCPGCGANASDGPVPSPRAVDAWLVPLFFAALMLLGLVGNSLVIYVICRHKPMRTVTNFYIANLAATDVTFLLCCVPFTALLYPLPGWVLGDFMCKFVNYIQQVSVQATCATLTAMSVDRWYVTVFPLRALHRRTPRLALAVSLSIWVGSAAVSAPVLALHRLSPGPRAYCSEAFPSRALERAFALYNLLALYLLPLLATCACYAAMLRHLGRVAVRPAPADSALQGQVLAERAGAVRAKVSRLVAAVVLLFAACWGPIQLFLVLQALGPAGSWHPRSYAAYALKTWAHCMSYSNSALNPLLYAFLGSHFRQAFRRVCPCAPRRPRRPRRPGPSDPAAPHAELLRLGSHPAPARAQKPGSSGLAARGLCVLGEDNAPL
Sequence of Muscarinic acetylcholine receptor M1 (Homo sapiens) (P11229 whole entry, looked up): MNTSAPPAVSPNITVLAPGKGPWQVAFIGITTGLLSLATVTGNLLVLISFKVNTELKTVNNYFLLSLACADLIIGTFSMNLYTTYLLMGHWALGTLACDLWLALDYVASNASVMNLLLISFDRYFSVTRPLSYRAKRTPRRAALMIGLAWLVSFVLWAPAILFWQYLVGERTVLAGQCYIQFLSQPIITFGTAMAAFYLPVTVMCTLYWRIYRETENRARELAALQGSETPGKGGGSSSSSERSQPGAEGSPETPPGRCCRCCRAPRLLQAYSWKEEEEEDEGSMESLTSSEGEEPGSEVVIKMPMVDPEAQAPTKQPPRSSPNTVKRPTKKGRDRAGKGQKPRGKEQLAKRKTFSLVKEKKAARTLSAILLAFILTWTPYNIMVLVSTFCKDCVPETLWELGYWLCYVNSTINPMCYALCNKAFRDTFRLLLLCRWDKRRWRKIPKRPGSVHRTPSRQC

Consider `CCNc1nc(NC(C)(C)C)nc(SC)n1`, for which the Potency result in assay [1], in [2], in [3], in assay [4], in assay [5] and in assay [6] was “inactive” in each case. Also, the Potency entry in assay [7], in [8], in [9], in [10], in [11] and in assay [12] was “inactive” throughout. Besides, the Potency entry in assay [13] and in [14] was “inactive” each time.

For `C=CCOC(Cn1ccnc1)c1ccc(Cl)cc1Cl` (stereo unspecified), the Potency result in [1], in [2], in assay [3], in assay [4], in [5] and in assay [6] was “inactive” each time. Further, the Potency entry in assay [7], in assay [8], in [15], in [11], in assay [12] and in assay [16] was “inactive” each time. Further, the Potency result in assay [17], in assay [18], in [13] and in assay [14] was “inactive” in each case. The Potency in [10] was 5.96 µM (active) and 18.8 µM (active).

For the compound `CCN(CC)N=O`, the Potency entry in assay [1], in [2], in assay [3], in assay [4], in assay [5] and in assay [6] was “inactive” each time. Further, the Potency result in assay [7], in assay [8], in assay [15], in [12], in assay [16] and in assay [17] was “inactive” throughout. The Potency result in assay [14] is “inactive”.

Turning to `[O]=[Cr][O][Cr]=[O]`, the Potency entry in assay [1], in [2], in assay [3], in [4], in [5] and in [6] was “inactive” in each case. In addition, the Potency entry in assay [8], in [15], in [9], in assay [19], in assay [10] and in [11] was “inactive” each time. Besides, the Potency result in assay [12], in [16], in assay [17], in [13] and in assay [14] was “inactive” in each case.

Turning to `COC(=O)Nc1nc2ccccc2[nH]1`, the Potency result in assay [1], in [2], in [3], in [4], in assay [6] and in assay [7] was “inactive” in each case. In addition, the Potency result in assay [9], in assay [19], in assay [10], in [11], in assay [12] and in assay [17] was “inactive” throughout. Further, the Potency entry in assay [18], in assay [13] and in assay [14] was “inactive” in each case. Further, the Potency in assay [15] was 9.13 µM (active).

With `CC(=O)O`, the Potency entry in assay [1], in assay [3], in [6], in [7], in assay [8] and in assay [9] was “inactive” each time. The Potency result in assay [19], in assay [10], in [11], in assay [12], in [16] and in [17] was “inactive” each time. The Potency entry in assay [13] and in assay [14] was “inactive” in each case. In assay [18], the activation is -4.33% [at 8.39 µM].

For the compound `CCC/C=N/O`, the Potency result in [20], in assay [1], in [2], in assay [3], in assay [4] and in assay [5] was “inactive” in each case. The Potency entry in [6], in assay [7], in [8], in assay [15], in assay [9] and in assay [19] was “inactive” throughout. Besides, the Potency result in [10], in assay [11], in assay [12], in [16], in assay [17] and in assay [18] was “inactive” throughout. The Potency entry in [13] and in assay [14] was “inactive” each time.

Turning to `CCCCCc1cc(O)cc(O)c1`, the Potency entry in assay [1], in assay [3], in assay [4], in assay [6], in assay [7] and in [9] was “inactive” in each case. For the same compound, the Potency entry in assay [19], in assay [10], in assay [11], in assay [16], in assay [17] and in assay [18] was “inactive” each time. In addition, the Potency entry in [13] and in assay [14] was “inactive” each time.

In the case of `C=C(Cl)CCl`, the Potency result in assay [20], in assay [1], in [2], in assay [3], in assay [4] and in assay [5] was “inactive” in each case. For the same compound, the Potency entry in assay [6], in [7], in assay [8], in assay [15], in [9] and in [19] was “inactive” each time. Moreover, the Potency entry in [10], in assay [11], in assay [12], in assay [16], in assay [17] and in assay [18] was “inactive” each time. The Potency entry in assay [13] and in assay [14] was “inactive” in each case.
